# According to PubChem BioAssay (NCI):
# The panel holds about 83,000 compounds, 20% with a hit somewhere; the sample as a whole holds those more often.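 Assay: single dose, 48 h. Readout: percent growth (0 = no net growth; negative = cell death). Active: <10.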 Calls of active or inactive are those of the source.
# Tested on: OVCAR-3 ovarian
# Assay: NCI-60 one-dose screen, 48 h (100 = growth as untreated, 0 = no growth, -100 = all killed)
# Conditions: 10 µM unless noted
# Method: Growth inhibition of the OVCAR-3 human tumor cell line is measured as a screen for anti-cancer activity. Cells are grown in 96 well plates and exposed to the test compound for 48 hours. Compounds are tested at a single concentration, which is 10^-5 M for most compounds. The reported endpoint is percent growth (GI% or GIPRCNT), where numbers from 0 - 100% represent growth inhibition, and numbers from -100% - 0 represent cell death. For example, a value of 40 represents 60% growth inhibition. A value of 0 means no net growth occurred over the course of the experiment. A value of -40 indicates 40% of cells at the beginning of the experiment died by the end of the experiment. A value of -100 means all cells are dead at the end of the experiment.
# NCI-60 Human Tumor Cell Lines Screen was performed using the standard one-dose NCI protocol, which is described in more detail at https://dtp.cancer.gov/discovery_development/nci-60/default.htm.
# Compounds with GIPRCNT values below 10 were considered active. Activity score was based on GIPRCNT using the following formula: […]
# Score is 0 for GIPRCNT values of 100 or above, 50 for GIPRCNT values of 0, and 100 for GIPRCNT values of -100.
row,Structure (SMILES),growth
1,CC[C@]1(O)C[C@@H]2CN(CCc3c([nH]c4ccccc34)[C@@](C(=O)OC)(c3cc4c(cc3OC)N(C)[C@H]3[C@@](O)(C(=O)OC)[C@H](OC(=O)CCCBr)[C@]5(CC)C=CCN6CC[C@]43[C@@H]65)C2)C1,-1.93% (active)
2,O=C1/C(=C/c2ccc(O)cc2)COc2ccc(O)c(O)c21,-8.96% (active)
3,COC(=O)C1=C(C)NC(C)=C(C(=O)OC)C(N2C(=O)CCC2=O)C1 (stereo not given),99.6% (inactive)
4,CC(C)[C@H](NC(=O)Cn1cc(C(=O)O)nn1)C(=O)O,108% (inactive)
5,COc1cc(C(=O)O/N=C(\N)Cc2cccc3ccccc23)cc(OC)c1OC,6.38% (active)
6,Brc1ccc(Oc2ccc(Nc3ncnc4onc(-c5ccccc5)c34)cc2)cc1,119% (inactive)
7,Cc1nc(Nc2ccccn2)sc1C(=O)/C=C/c1ccc(Cl)cc1,-23.2% (active)
8,CCOc1c(Br)cc(C2C(C(=O)OC)=CN(C)C=C2C(=O)OC)cc1OC,83.3% (inactive)
9,COC(=O)/C(=C\c1c(C)[nH]c2ccccc12)S(=O)(=O)c1ccccc1,-19.8% (active)
10,Clc1ccc(Nc2scc3[n+]2CCC3)cc1,101% (inactive)
11,COc1ccc2oc(=O)cc(Cn3cc(Cn4cnc5c4c(=O)n(C)c(=O)n5C)nn3)c2c1,110% (inactive)
12,CC(C)(C)c1ccc(C2CC(=O)C3=C(C2)Nc2ccccc2N(C(=O)c2ccccc2Cl)C3c2ccc(F)cc2)cc1 (stereo not given),-28.5% (active)
13,CC[C@H](C)[C@@H](C(=O)OC)n1cc(CNC(=O)[C@@H](Cc2ccccc2)NC(=O)OCc2ccccc2)nn1,115% (inactive)
14,COc1ccc2sc(N(Cc3cccnc3)C(=O)c3ccc(C#N)cc3)nc2c1,92.2% (inactive)
15,CCCCC1COc2cccc3c2N1C=C/C3=C\C(=O)N(C)c1ccccc1 (stereo not given),49.2% (inactive)
16,O=C(CN1C(=O)/C(=C\c2ccc(Cl)cc2)SC1=S)Nc1ncc(Cc2ccc(Cl)cc2)s1,108% (inactive)
17,Cc1cc2c(c(C)c1Cl)C(=O)/C(=C/c1cccc([N+](=O)[O-])c1)O2,107% (inactive)
18,CCCC(c1nnnn1C1CCCCC1)N1CCN(C(=O)c2ccco2)CC1 (stereo not given),25.2% (inactive)
19,O=C1Nc2ccccc2/C1=C/c1ccc[nH]1,81.7% (inactive)
20,O=S1(=O)N(Cc2ccccc2)[C@@H](Cc2ccccc2)[C@H](O)[C@H](O)[C@H](Cc2ccccc2)N1Cc1ccccc1,-22% (active)

row,Structure (SMILES),growth
1,Cn1nc(C(F)(F)F)c(-c2ccc(Cl)c(C(F)(F)F)c2)c1-c1ccc(OCc2ccc(Cl)cc2)cc1O,1.24% (active)
2,COc1cc(/C=C2\Oc3cc(OCCCN4CCCC4)ccc3C2=O)cc(OC)c1,-34.6% (active)
3,O=C1/C(=C\c2ccc[nH]2)c2ccccc2N1c1ccccc1,112% (inactive)
4,O=c1oc2ccc(I)cc2c(=O)n1-c1ccc(F)cc1F,2.05% (active)
5,CCCCN1CCN(c2ccc3nc(-c4ccc5nc(-c6ccc(OC)c(OC)c6)[nH]c5c4)[nH]c3c2)CC1,-46.8% (active)
6,O=c1oc2ccc(F)cc2c(=O)n1-c1ccc(I)cc1F,8.05% (active)
7,CCN(CC)c1cc(C)c2cc(NC(=O)c3cccc(OC)c3)ccc2n1,74.8% (inactive)
8,COc1cc(C2CC(c3ccc(Nc4nc(NCCO)nc(N5CCOCC5)n4)cc3)=NN2c2cc(Cl)cc(Cl)c2)cc(OC)c1OC (stereo not given),56.9% (inactive)
9,O=C1c2cc(I)ccc2Oc2cc([N+](=O)[O-])ccc2N1c1ccc(Cl)cc1F,100% (inactive)
10,COc1ccc(-c2nsc3c2NC(=O)CC3c2ccc3c(c2)OCCO3)cc1 (stereo not given),-38.6% (active)
11,COc1ccc(-n2c(C(O)c3ccccc3)n[nH]c2=S)cc1 (stereo not given),95.8% (inactive)
12,CCN(CC)CCNC(=O)C(Cl)=C1C(Cl)=C(Cl)C(Cl)=C1Cl,40.1% (inactive)
13,COc1cc(C(=O)Nc2ccc(-c3nc4ccccc4[nH]3)cc2)cc(OC)c1OC,9.3% (active)
14,CCOC(=O)C1=C(C)N=c2s/c(=C\c3cc(Cl)ccc3O)c(=O)n2C1c1ccc(OC)cc1 (stereo not given),95.5% (inactive)
15,O=Cc1c(OCc2cnnn2CC(=O)Nc2ccc(Br)cc2)ccc2ccccc12,97.2% (inactive)
16,CCN1C(=O)N(c2ccccc2)C2NN=c3s/c(=C4\C(=O)N(C(C)C)c5ccccc54)c(=O)n3C21 (stereo not given),1.06% (active)
17,NC(=O)CSc1nc(-c2ccc(F)cc2)cc(-c2ccco2)n1,111% (inactive)
18,Nc1nc2c(ncn2[C@@H]2O[C@H](CS)[C@@H](O)[C@H]2O)c(=O)[nH]1,104% (inactive)
19,O=C(/C=C/c1ccccc1)c1ccc(Nc2nc(NCCO)nc(Nc3ccc(Cl)cc3)n2)cc1,59.9% (inactive)
20,COC(=O)/C(CCC=C(C)C)=C1\[C@@H](OC(C)=O)C[C@@]2(C)[C@H]1C[C@@H](O)[C@H]1[C@@]3(C)CC[C@H](NC(=O)c4cnccn4)[C@@H](C)[C@@H]3CC[C@@]12C,108% (inactive)
